Source: PubChem (National Center for Advancing Translational Sciences (NCATS))
Shown are actives, neighbours in structure and some others; about 9.2% of the full set was active somewhere.
SMN2 splice up: increases expression of the SMN2 splice variant | 210,000 compounds, 2.8% hits | Potency, µM (doses to about 46.1 µM), for the others: at the top dose activity change, positive = activation, most hits filed as activators | HEK293 SMN2-luciferase splicing reporter, luminescence, 30-36 h; note: % of control where 0% means no effect; nearly all actives have a fitted effect of over 55% in size
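qHTS luciferase splicing reporter: luminescence rises when SMN2 exon 7 is included in transfected HEK293 cells. Compound exposure lasted 30-36 h at 37C, with 4.5 mM final sodium butyrate as control, followed by a ONE-Glo read.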
Rab9 promoter act: Rab9 promoter activation | Potency, µM (titrated, usually from 9.22 µM), for the others: at the highest dose activation, negative = inhibition, actives largely listed as activators | AID 485297 | 320,000 compounds, 2.8% hits | Huh7 Rab9 promoter-luciferase reporter, luminescence, 24 h; note: % of control where 0% means no effect; nearly all actives have a fitted effect of over 60% in size
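Huh7 cells stably carrying a Rab9 promoter-luciferase reporter, 1500 cells per well in OP-MEM I with 10% FBS, treated with compound 24 hours at 37C. Luciferase activity read by luminescence after 10 minutes with Amplite reagent.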
NPC1 prom act: activators of NPC1 promoter; Huh7 NPC1 promoter luciferase reporter, 24 h; Potency, µM (top dose mostly 9.22 µM), without a hit: top-dose activation, usual class: activators; 320,000 compounds, 2.4% hits; AID 485313; note: % of control where 0% means no effect; nearly all actives have a fitted effect of over 60% in size
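Luciferase expression driven by the NPC1 promoter was measured in stably transfected Huh7 cells after a 24 h compound incubation, using a luciferase reagent and a luminescence read.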
ELG1 DNA repair: inhibitors of ELG1-dependent DNA repair in HEK293T cells. HEK293T ELG1-luciferase reporter, luminescence, 16 h; DNA damage induced by 5-fluorouridine. 330,000 compounds, 2.3% hits. Potency, µM (series often up to 46.1 µM), without a hit: at the top dose activity change, negative = inhibition, usual class: inhibitors. AID 504467; note: % is set by controls: 0 for no effect and ±100 for the full control effect; nearly all actives have a fitted effect of over 55% in size
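Luminescence from the luciferase reporter, measured 30 min after ONE-Glo reagent at room temperature, was the read-out. Beforehand, 2,000 cells per well were exposed for 16 hr at 37 °C to 5-fluorouridine together with compound or vehicle.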
FLuc counter: inhibits or activates purified firefly luciferase, miR-21 counter-screen | P08659 | purified FLuc, Km substrates, luminescence inhibition | Potency, µM (highest dose often 57.5 µM), inactives show top-dose activity change, negative = inhibition, usual class: inhibitors | 360,000 compounds, 6.9% hits | AID 588342;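 note: plate controls were vehicle for no effect and reference inhibitor for full effect; nearly all actives have a fitted effect of over 55% in size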
Target sequence (P08659 whole entry, looked up): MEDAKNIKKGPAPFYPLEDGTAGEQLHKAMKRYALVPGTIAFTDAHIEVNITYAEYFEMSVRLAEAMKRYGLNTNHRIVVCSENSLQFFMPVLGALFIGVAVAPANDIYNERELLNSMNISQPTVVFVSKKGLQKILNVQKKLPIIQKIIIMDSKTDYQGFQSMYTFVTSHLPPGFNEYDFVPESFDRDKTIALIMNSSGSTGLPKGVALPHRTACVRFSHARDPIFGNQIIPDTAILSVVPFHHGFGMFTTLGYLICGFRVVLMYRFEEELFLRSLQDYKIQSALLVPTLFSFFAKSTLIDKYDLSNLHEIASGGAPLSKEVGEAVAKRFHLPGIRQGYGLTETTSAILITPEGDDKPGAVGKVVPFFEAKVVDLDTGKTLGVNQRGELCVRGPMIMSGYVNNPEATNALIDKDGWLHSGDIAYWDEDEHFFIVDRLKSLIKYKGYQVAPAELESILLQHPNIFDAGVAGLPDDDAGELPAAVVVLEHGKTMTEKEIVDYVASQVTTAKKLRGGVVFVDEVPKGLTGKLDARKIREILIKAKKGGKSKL
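Biochemical qHTS of compounds, final roughly 60 µM downward over six points, against 10 nM purified firefly luciferase using Km concentrations of substrates (10 uM D-luciferin, 10 uM ATP) in Tris acetate pH 7.5 buffer; luminescence output.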
ELG1 genotoxic: inducers of genotoxicity in HEK293T ELG1-luciferase cells; HEK293T ELG1-luciferase reporter, luminescence, 16 h; Potency, µM (highest dose often 46 µM), inactives show at the top dose activity change, positive = activation, hits mostly activators; 330,000 compounds, 1.3% hits; note: % of control where 0% means no effect; nearly all actives have a fitted effect of over 60% in size
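HEK293T cells expressing luciferase-tagged ELG1 were exposed to compound or DMSO vehicle for 16 hr at 37 °C and 5% CO2. Luciferase activity was then measured with ONE-Glo after 30 min at room temperature.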
The depositor's hits bear a star; ? = inconclusive; · = not tested or not shown; [ ] = remark or other dose. Calls come from the whole dose curve; as a rule, active = well fitted curve in the direction sought with a large enough effect; inconclusive = small, poorly fitted or top-dose-only effect, or another doubt; inactive = no such curve, though single readings can be large; an effect the other way counts as inactive or inconclusive. Potency is the fitted concentration of half-maximal effect.

SMILES | SMN2 splice up | Rab9 promoter act | NPC1 prom act | ELG1 DNA repair | FLuc counter | ELG1 genotoxic
CC(=O)N1CCc2cc(N=NC3=C(O)CC(C)(C)CC3=O)ccc21 | ? | 1.58µM* | 3.98µM* | ? | 13.5µM* | ?
CCOC(=O)c1c(C)[nH]c(C(=O)OCCOc2ccccc2C)c1C | 3.55µM* | 3.98µM* | 3.98µM* | ? | 3.38µM* | ?
Nn1c(SCc2ccc(F)cc2)nnc1-c1ccccn1 | · | 29.1% | 16.5% | ? | ? | 13.6%
N/C(=N\OC(=O)c1ccccc1Br)c1cccc([N+](=O)[O-])c1 | · | 1.26µM* | 2.24µM* | ? | 2.39µM* | 5.8µM*
CC(C)Oc1ccc(S(=O)(=O)N2CCOCC2)cc1NC(=O)CN1C(=O)NC2(CCCC2)C1=O | · | 2.6% | 2.0% | 4.0% | 2.1% | -0.1%
O=C(NCC1CCCO1)c1cccc(Oc2ccccc2)c1 (stereo not given) | · | ? | 21.3% | ? | 16.9µM* | ?
CCCCOc1ccc(Cc2cnc(N)nc2N)cc1 | · | 2.1% | 14.4% | -14.6% | -5.5% | -6.0%
Cc1cc(C)c2[nH]c(=O)c(CN(Cc3cccs3)C(=S)NCc3ccco3)cc2c1 | -4.4%[1.84 µM] | -4.0% | 0.4% | 20.6µM* | 7.5% | -6.1%
COc1cccc(CNC(=O)C2CCN(S(=O)(=O)N3CCC(C)CC3)CC2)c1 | · | -0.1% | 0.2% | ? | -0.4% | -4.3%
COc1ccccc1-c1nc(-c2ccccc2)nc(N2CCN(C)CC2)c1C#N | -19.9% | -9.1% | -5.7% | 20.6µM* | 2.1% | -10.2%
COc1ccc(NC(=O)c2ccccc2C)cc1 | · | 3.16µM* | 1.41µM* | ? | 9.53µM* | ?
CCCc1ccc(OCc2ccc(C(=O)N/N=C/c3cccnc3)o2)cc1 | · | 0.447µM* | 0.398µM* | ? | ? | 0.82µM*
CC(=O)Nc1ccc(N/C=C/C(=O)c2ccc(Br)cc2)cc1 | · | ? | 25.1% | ? | -15.4% | 2.9%
CCCNC(=O)C(=O)Nc1ccc(N(C)C)cc1 | 11.2µM* | 3.16µM* | ? | ? | 13.5µM* | ?
COc1ccc(-c2ccc(SCC(=O)N3CC(=O)Nc4ccccc43)nn2)cc1 | · | 28.1% | 25.1% | 26.9% | 3.01µM* | 2.5%
CCOC(=O)N1CCN(C(=O)c2cn(CC(C)C)c(=O)c3c2c2ccccc2n3C)CC1 | 2.4% | -6.4% | -1.1% | 18.4µM* | -9.0% | -9.1%
O=c1c2c3c(sc2nc2n1CCCS2)CCCC3 | 6.9% | ? | ? | ? | 19µM* | 26.5%
Cc1c(C)n(CCCN(C)C)c2ncnc(NCc3ccccc3)c12 | · | -4.0% | -5.0% | 24.1% | -0.6% | 1.0%
O=C(NCCC1=CCCCC1)c1ccc2c(c1)ncn2-c1ccc(F)c(F)c1 | · | · | · | · | -13.3% | ·
COc1cc(/C=C/c2nc3cc(Cl)ccc3c(=O)n2-c2ccc(C)cc2C)cc(OC)c1OC | · | · | · | · | -2.8% | ·
Oc1ccccc1-c1cc(C(F)(F)F)[nH]n1 | · | 0.9% | -4.1% | -20.6% | -10.0% | -6.1%
COc1ccc(CNC(=O)Cc2c(C)c3c(O)cc(C)cc3oc2=O)cc1 | 21.2% | · | · | · | 1.5% | ·
O=C(Nc1cccc(NC(=O)c2cccs2)c1)c1cccnc1 | 3.3% | -1.0% | -1.1% | ? | ? | -7.0%
Cc1ccc(NC(=O)Cn2ncn3c(cc4ccccc43)c2=O)cc1C | -22.2% | · | · | · | -8.6% | ·
O=C1c2ccccc2-c2nnc(-c3ccc(O)cc3)cc21 | 6.31µM* | 0.501µM* | 0.631µM* | ? | 0.536µM* | ?
SMILES | SMN2 splice up | Rab9 promoter act | NPC1 prom act | ELG1 DNA repair | FLuc counter | ELG1 genotoxic
Cc1ccc2nc(-c3ccc(NC(=O)CN4C(=O)c5ccccc5C4=O)cc3)sc2c1 | 2.82µM* | 3.98µM* | ? | ? | 2.69µM* | 9.2µM*
O=C(Nc1ccc(Cl)cc1)c1cccc(NC2=NC3CS(=O)(=O)CC3S2)c1 (stereo not given) | · | -1.1% | 2.1% | 1.8% | ? | 4.8%
Nc1ccc2nc(-c3ccccc3)[nH]c2c1 | 17.8µM* | 3.16µM* | 3.16µM* | ? | 7.57µM* | ?
c1ccc(-c2nc(C3CCCCC3)no2)cc1 | 24.2% | 7.1% | 11.7% | ? | 16.9µM* | 20.6µM*
CC(=O)c1c(C)[nH]c(C(=O)CSc2nnc(-c3ccco3)n2Cc2ccccc2)c1C | -18.0% | -7.7% | 1.8% | ? | -6.3% | -14.3%
Cc1ccc(NC(=O)Cn2nc(C)n3cccc3c2=O)c(C)c1 | · | · | · | · | -0.8% | ·
COC(=O)c1c(NC(=S)NN2CCOCC2)sc2c1CCCC2 | · | -2.6% | -1.6% | -17.4% | 15.1µM* | -3.6%
CN(C)S(=O)(=O)c1ccc(NC(=O)c2cc3ccccc3o2)cc1 | -0.4% | ? | ? | -1.5% | 15.1µM* | -1.3%
CC1CCN(S(=O)(=O)c2ccc3c(c2)CCN3C(=O)Nc2ccccc2Br)CC1 | 9.4% | · | · | · | 2.7% | ·
CCn1cc(Cl)c(C(=O)Nc2cc(C(=O)OC)cc(C(=O)OC)c2)n1 | -8.8% | 5.3% | 0.2% | ? | 0.5% | 0.6%
Cc1c(CCC(=O)N[C@@H](CCCNC(N)=O)C(=O)O)c(=O)oc2cc3oc4c(c3cc12)CCCC4 | · | 9.2% | 2.6% | ? | 15.1µM* | 7.2%
O=C(N/N=C/c1c[nH]c2ccccc12)c1ccc(Cl)cc1 | · | ? | ? | ? | 7.57µM* | 12.7%
Cn1ncc(C#N)c1NC(=O)c1cc(-c2ccccc2Cl)on1 | 6.0% | 8.3% | 14.8% | ? | 26.9µM* | 3.3%
CCOC(=O)c1c(C)c(-c2ccccc2)n(CC(=O)Nc2cc(OC)cc(OC)c2)c1C | -38.8% | · | · | · | -13.3% | ·
CC(C)c1ccc(NC2CCCN(C(=O)CCn3cnnn3)C2)cc1 (stereo not given) | · | 11.9% | -3.4% | 17.8% | -1.9% | -2.2%
Nc1cccc(CCc2ccncc2)c1 | · | 14.8% | 2.9% | 8.8% | -3.0% | -0.5%
CCOC(=O)N/N=C(C)/C=C/c1ccccc1 | 18.4% | ? | 19.3% | ? | ? | 16.7%
Cc1c(C(=O)NCCc2ccc(Cl)cc2)cccc1-n1cnc2cccnc21 | · | · | · | · | 6.7% | ·
O=c1[nH]c(CSc2ccccn2)nc2c1cnn2-c1ccccc1 | -4.5% | 16.0% | 16.8% | 0.8% | ? | 2.2%
Cc1cc(/C=N/NC(=O)c2ccncc2)c(C)n1-c1cccc(C(F)(F)F)c1 | · | -5.0% | -1.7% | 4.7% | -2.3% | 4.3%
COc1ccc(NC(=O)CSc2nnc(NC(=O)c3ccco3)s2)cc1OC | · | 20.0% | 3.5% | ? | 21.3µM* | 11.5%
